The values that follow come from ChEMBL document CHEMBL5308504, “Tm Shift (DSF) assay results for EUbOPEN Chemogenomics Library” (2023).

Conditions in all cases: Compound concentration 20.0 uM, Protein concentration 2.0 uM, Result type QC Liability
Assay [1] addresses Tyrosine-protein kinase ABL1 (Homo sapiens) (UniProt P00519).
For assay [2], the target named is Cyclin-dependent kinase 2 (Homo sapiens) (UniProt P24941).
Assay [3] has as its target Casein kinase I isoform delta (Homo sapiens) (UniProt P48730).
For assay [4], the target named is Glycogen synthase kinase-3 beta (Homo sapiens) (UniProt P49841).
Chain of Glycogen synthase kinase-3 beta (Homo sapiens) (P49841 whole entry, looked up): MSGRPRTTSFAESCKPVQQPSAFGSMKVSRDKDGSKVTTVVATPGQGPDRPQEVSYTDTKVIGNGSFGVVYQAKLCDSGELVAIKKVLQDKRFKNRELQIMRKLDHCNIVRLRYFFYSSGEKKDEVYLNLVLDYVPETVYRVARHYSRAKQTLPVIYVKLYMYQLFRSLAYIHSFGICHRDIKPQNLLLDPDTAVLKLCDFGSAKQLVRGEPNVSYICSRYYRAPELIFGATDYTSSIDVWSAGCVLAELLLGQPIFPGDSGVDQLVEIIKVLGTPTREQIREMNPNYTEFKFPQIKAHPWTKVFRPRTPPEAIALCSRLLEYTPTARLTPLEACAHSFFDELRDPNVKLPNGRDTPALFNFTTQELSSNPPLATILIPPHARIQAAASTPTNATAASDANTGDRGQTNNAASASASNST
In assay [5] the target is Mitogen-activated protein kinase 1 (Homo sapiens) (UniProt P28482).
Chain of Mitogen-activated protein kinase 1 (Homo sapiens) (P28482 whole entry): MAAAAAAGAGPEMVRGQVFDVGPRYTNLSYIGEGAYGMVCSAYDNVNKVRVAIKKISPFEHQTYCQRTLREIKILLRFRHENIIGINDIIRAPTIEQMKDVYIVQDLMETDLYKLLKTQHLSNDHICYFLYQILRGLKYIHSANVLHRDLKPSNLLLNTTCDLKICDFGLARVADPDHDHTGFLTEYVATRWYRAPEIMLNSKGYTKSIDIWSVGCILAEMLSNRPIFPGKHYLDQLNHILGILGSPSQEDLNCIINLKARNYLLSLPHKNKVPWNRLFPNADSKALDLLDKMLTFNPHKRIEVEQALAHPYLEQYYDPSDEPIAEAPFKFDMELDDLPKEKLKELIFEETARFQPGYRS
Assay [6] addresses T1, Aurora kinase A (Homo sapiens) (UniProt O14965).
T1 sequence (whole entry): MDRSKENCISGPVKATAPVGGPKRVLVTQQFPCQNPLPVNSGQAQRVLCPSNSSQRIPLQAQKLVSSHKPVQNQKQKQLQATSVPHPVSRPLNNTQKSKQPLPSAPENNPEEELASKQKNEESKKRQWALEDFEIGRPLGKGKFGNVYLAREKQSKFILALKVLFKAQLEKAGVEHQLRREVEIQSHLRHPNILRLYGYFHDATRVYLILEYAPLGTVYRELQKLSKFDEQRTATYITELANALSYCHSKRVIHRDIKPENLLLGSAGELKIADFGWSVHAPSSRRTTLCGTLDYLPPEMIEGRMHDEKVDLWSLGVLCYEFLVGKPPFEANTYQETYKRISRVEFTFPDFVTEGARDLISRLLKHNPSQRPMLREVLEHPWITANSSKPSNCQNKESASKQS

Chain of Tyrosine-protein kinase ABL1 (Homo sapiens) (P00519 whole entry): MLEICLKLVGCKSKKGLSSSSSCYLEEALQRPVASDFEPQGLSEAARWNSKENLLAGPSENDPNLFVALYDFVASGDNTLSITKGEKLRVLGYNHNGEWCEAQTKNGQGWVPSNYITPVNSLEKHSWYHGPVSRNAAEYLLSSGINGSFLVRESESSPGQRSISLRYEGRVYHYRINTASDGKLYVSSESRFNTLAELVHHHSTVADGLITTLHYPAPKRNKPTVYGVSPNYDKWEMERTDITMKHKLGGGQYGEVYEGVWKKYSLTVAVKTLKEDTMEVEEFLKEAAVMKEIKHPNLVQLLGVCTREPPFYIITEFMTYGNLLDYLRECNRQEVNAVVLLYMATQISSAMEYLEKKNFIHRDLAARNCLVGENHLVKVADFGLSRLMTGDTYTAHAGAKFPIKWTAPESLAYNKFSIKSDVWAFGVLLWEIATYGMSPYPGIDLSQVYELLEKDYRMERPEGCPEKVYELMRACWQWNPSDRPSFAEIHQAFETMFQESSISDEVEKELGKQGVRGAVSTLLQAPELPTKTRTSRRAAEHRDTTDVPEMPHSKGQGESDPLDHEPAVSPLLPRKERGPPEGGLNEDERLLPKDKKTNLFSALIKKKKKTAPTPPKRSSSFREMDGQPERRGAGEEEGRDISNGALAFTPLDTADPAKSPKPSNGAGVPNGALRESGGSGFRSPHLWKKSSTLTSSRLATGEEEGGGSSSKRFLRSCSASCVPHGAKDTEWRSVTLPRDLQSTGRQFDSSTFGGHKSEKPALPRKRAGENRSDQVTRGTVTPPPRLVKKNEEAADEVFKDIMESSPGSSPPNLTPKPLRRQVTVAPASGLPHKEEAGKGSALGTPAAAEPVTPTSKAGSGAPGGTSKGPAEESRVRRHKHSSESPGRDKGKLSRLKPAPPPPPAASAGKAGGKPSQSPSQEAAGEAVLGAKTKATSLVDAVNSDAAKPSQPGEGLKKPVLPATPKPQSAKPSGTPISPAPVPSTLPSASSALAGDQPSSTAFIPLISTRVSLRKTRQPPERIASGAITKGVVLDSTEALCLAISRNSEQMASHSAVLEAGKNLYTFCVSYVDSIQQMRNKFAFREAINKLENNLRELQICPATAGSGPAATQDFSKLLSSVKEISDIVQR
Chain of Casein kinase I isoform delta (Homo sapiens) (P48730 whole entry, looked up, canonical isoform): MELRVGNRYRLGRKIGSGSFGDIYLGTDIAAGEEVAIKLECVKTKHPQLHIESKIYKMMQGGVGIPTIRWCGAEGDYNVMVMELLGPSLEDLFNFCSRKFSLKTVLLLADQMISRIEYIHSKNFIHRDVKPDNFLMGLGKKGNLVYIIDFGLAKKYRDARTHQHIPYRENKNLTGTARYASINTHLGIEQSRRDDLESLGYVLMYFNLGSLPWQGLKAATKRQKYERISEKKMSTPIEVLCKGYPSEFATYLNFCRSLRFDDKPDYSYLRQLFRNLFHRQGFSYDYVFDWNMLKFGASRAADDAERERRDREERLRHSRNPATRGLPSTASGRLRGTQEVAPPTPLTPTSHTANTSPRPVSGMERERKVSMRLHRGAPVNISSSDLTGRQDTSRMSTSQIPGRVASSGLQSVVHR

Consider `COc1cc(-c2cn[nH]c2)ccc1C(=O)Nc1ccc2c(c1)CCNCC2`, for which the ΔTm was 0.96 °C in assay [1]; 0.47 °C in assay [2]; 0.7 °C in assay [3]; -0.7 °C in assay [4]; 0.38 °C in assay [5]; 0.13 °C in assay [6].

Consider `CC1CN(CC(=O)N2CC(C)(C)c3nc(CO)c(Cc4ccc(F)cc4)cc32)C(CN2CCOCC2C)CN1` (stereo not given), for which the ΔTm was 0.01 °C in assay [1]; 0.68 °C in assay [2]; 0.32 °C in assay [3]; -1.07 °C in assay [4]; 0.17 °C in assay [5]; -1.32 °C in assay [6].

Regarding `O=C1CCCN1CCNc1nc(Nc2ccc(Cl)c(Cl)c2)ncc1C(F)(F)F`, the ΔTm was 4.3 °C in assay [1]; 5.26 °C in assay [2]; 0.96 °C in assay [3]; 3.17 °C in assay [4]; 4.18 °C in assay [5]; 11.2 °C in assay [6].

With `COc1cc(Nc2cnc(C#N)c(O[C@H](C)CN(C)C)n2)ncc1-c1cnn(C)c1`, the ΔTm in assay [1] was 3.91 °C; in assay [2], 0.23 °C; in assay [3], 2.14 °C; in assay [4], 3.03 °C; in assay [5] it was 0.5 °C; in assay [6], 1.18 °C.

With `O=C(CCSCc1ccco1)NNC(=O)N1Cc2ccccc2Oc2ccc(Cl)cc21`, the ΔTm in assay [1] was 0.44 °C; in assay [2], 0.06 °C; in assay [3] it was -8.4 °C; in assay [4] it was -9.34 °C; in assay [5], 0.1 °C; in assay [6] it was 1.12 °C.

For the compound `COc1cccc(Cn2cc(C(=O)Nc3ccc(C)c(S(=O)(=O)N4CCOCC4)c3)c(-c3ccc(C)cc3)n2)c1`, the ΔTm in assay [1] was 4.84 °C; in assay [2] it was 3.65 °C; in assay [3], -0.33 °C; in assay [4] it was 1.92 °C; in assay [5] it was -3.66 °C; in assay [6], 3.73 °C.

As for `CCOc1cc(CC(=O)N[C@@H](CC(C)C)c2ccccc2N2CCCCC2)ccc1C(=O)O`, the ΔTm in assay [1] was -0.58 °C; in assay [2] it was 0.05 °C; in assay [3] it was -0.05 °C; in assay [4], 0.38 °C; in assay [5], -0.15 °C; in assay [6] it was -0.16 °C.

As to `COc1c(OCCCN2CCOCC2)ccc2c1N=C(NC(=O)c1cnc(N)nc1)N1CCN=C21`, the ΔTm in assay [1] is 0.09 °C; in assay [2] it was 0.39 °C; in assay [3], 0.2 °C; in assay [4], -1.01 °C; in assay [5] it was 0.14 °C; in assay [6], -0.67 °C.

In the case of `CCCCOc1c(C(=O)c2c(F)cc(C)cc2F)c[nH]c2nncc1-2`, the ΔTm was 0.35 °C in assay [1]; 2.95 °C in assay [2]; 0.13 °C in assay [3]; 0.42 °C in assay [4]; 0.05 °C in assay [5]; 0.96 °C in assay [6].

On to `CNC(=O)c1cc(C(=O)N[C@H]2[C@@H]3COC[C@@H]32)cc2c1O[C@H](CF)[C@H]2c1ccccc1`, for which the ΔTm in assay [1] is 0.27 °C; in assay [2], 0.34 °C; in assay [3], 0.02 °C; in assay [4] it was -0.78 °C; in assay [5] it was 0.3 °C; in assay [6], 0.31 °C.

As for `COc1cc(N[C@@H]2CCCC[C@]2(O)C(F)(F)F)ccc1F`, the ΔTm is 0.29 °C in assay [1]; 0.72 °C in assay [2]; 0.65 °C in assay [3]; -0.31 °C in assay [4]; 0.4 °C in assay [5]; -1.49 °C in assay [6].

As to `Clc1ccccc1C(c1ccccc1)(c1ccccc1)n1ccnc1`, the ΔTm in assay [1] is -1.2 °C; in assay [2], -1.88 °C; in assay [3] it was -0.72 °C; in assay [4], -2.38 °C; in assay [5], -0.79 °C; in assay [6], -2.33 °C.

In the case of `CN(C)c1ccc(-c2cc3ncccc3c(OCCCCO)n2)cc1`, the ΔTm in assay [1] was found to be 5.68 °C; in assay [2], 0.73 °C; in assay [3], 1.32 °C; in assay [4], 0.13 °C; in assay [5], 0.3 °C; in assay [6], 8.85 °C.

Take `Cc1ccc(C(=O)Nc2cc(N3CCN(C)CC3)cc(C(F)(F)F)c2)cc1-n1cc(-c2cnn(C)c2C)nn1`: the ΔTm in assay [1] is 12.9 °C; in assay [2] it was 0.76 °C; in assay [3], 1.19 °C; in assay [4], -0.67 °C; in assay [5] it was 0.45 °C; in assay [6], 0.76 °C.

Take `CC(C)Nc1ncnc2cc(OCc3cccc([S@@](C)(=N)=O)c3)c(Br)cc12`: the ΔTm in assay [1] is 2.87 °C; in assay [2] it was 0.49 °C; in assay [3], 1.35 °C; in assay [4], -0.51 °C; in assay [5] it was -0.37 °C; in assay [6] it was 4.25 °C.

Consider `Cc1nc(-c2ccc(C(F)(F)F)cc2)sc1C(=O)NCc1ccc(OC(C)(C)C(=O)O)cc1`, for which the ΔTm in assay [1] is 0.61 °C; in assay [2], 0.76 °C; in assay [3], 0.63 °C; in assay [4], -0.64 °C; in assay [5], 0.34 °C; in assay [6] it was 0.59 °C.

As for `CC(C)Oc1ccc(Cc2ccc(NC3=NCCN3)cc2)cc1`, the ΔTm is 0.13 °C in assay [1]; 0.19 °C in assay [2]; -0.09 °C in assay [3]; -0.57 °C in assay [4]; -0.5 °C in assay [5]; -0.48 °C in assay [6].

`Cc1cc(-c2cnc(N)c3c(-c4ccc5scnc5c4)csc23)n(C)n1`: the ΔTm in assay [1] is 7.77 °C; in assay [2] it was -0.21 °C; in assay [3], 0.67 °C; in assay [4], -0.81 °C; in assay [5], -0.07 °C; in assay [6], -0.03 °C.

As to `Cn1cnc(Cn2ccc3ccc(CNCc4[nH]c5ccccc5c4[C@H]4NC(=O)c5ccc(O)cc54)cc32)c1`, the ΔTm in assay [1] was 0.28 °C; in assay [2], -0.58 °C; in assay [3] it was 0.32 °C; in assay [4], -0.76 °C; in assay [5], 0.91 °C; in assay [6], 0.59 °C.

With `CCCCCCCN(CCc1ccc(SC(C)(C)C(=O)O)cc1)C(=O)Nc1ccc(F)cc1F`, the ΔTm was 0.48 °C in assay [1]; 0 °C in assay [2]; 0.48 °C in assay [3]; -1.12 °C in assay [4]; -0.08 °C in assay [5]; -1.93 °C in assay [6].

Consider `COc1cccc(-c2c(C)c(Cc3c(F)cccc3C(F)(F)F)c3n(c2=O)[C@@H]([C@@H](N)c2ccccc2)CS3)c1F`, for which the ΔTm in assay [1] was -0.84 °C; in assay [2], -0.89 °C; in assay [3], -2.7 °C; in assay [4] it was -0.72 °C; in assay [5], -2.02 °C; in assay [6], -0.62 °C.

As to `COc1cc(C)c(S(=O)(=O)N(C)CCOCC(=O)N(C)[C@H]2CCC[C@@H](N3CCN(C)CC3)C2)c(C)c1`, the ΔTm in assay [1] is -0.63 °C; in assay [2] it was 0.33 °C; in assay [3], 0.16 °C; in assay [4], -0.91 °C; in assay [5], -0.21 °C; in assay [6] it was -0.27 °C.

Turning to `COc1ccc(S(=O)(=O)N2CCOCC2)cc1Nc1ccc2c(n1)N(C1CCN(C)CC1)[C@H](C)C(=O)N2C`, the ΔTm in assay [1] was -0.01 °C; in assay [2], 0.43 °C; in assay [3] it was 0.44 °C; in assay [4], 0.08 °C; in assay [5], 0.18 °C; in assay [6] it was 0 °C.

`Nc1ncc2c(n1)-c1c([nH]c3ccc(C4CC4)cc13)CCCC2`: the ΔTm was 0.19 °C in assay [1]; -0.43 °C in assay [2]; -0.06 °C in assay [3]; 2.09 °C in assay [4]; 0.41 °C in assay [5]; -0.12 °C in assay [6].

Consider `O=C(O)c1ccc2c(c1)nc(NCc1ccccc1)c1ncncc12`, for which the ΔTm in assay [1] came out at 0.29 °C; in assay [2], 1.34 °C; in assay [3] it was 0.62 °C; in assay [4] it was 1.21 °C; in assay [5] it was 0.05 °C; in assay [6] it was 1.85 °C.
